Assay [1] in a line: qHTS assay to identify small molecule antagonists of the sonic hedgehog signaling (Shh) pathway (AID 1259369; calls by dose curve; also: nearly all actives have a fitted effect of over 45% in size; also: potency is read from the fitted curve at half-maximal effect). To be noted: NIH/3T3 Gli1-Luc reporter, Shh antagonist, luminescence 24 h; series mostly up to 92.4 µM. The gist of the method: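 Screening used 3T3Gli1-Luc cells at 2,000 per well, compounds delivered in DMSO, and conditioned medium as agonist stimulus; plates incubated 24hr at 37 C and 5% CO2 before a 30min luciferase step.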

Assay [2] deals with Estrogen receptor beta (Homo sapiens) (UniProt Q92731). As to the kind of experiment: qHTS assay to identify small molecule antagonists of the estrogen receptor beta (ER-beta) signaling pathway (AID 1259378; active = well fitted inhibition curve with a large enough effect in the signal ratio in the repeat runs, not every such curve was filed as active; the % refers to the signal ratio; also: potency is read from the fitted curve at half-maximal effect). To be noted: ER-beta-UAS-bla HEK293T, beta-lactamase FRET ratio, 16 h; series mostly up to 92.4 µM. A digest of the protocol:
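ER-beta-UAS-bla HEK293T cells in 2% charcoal-stripped FBS medium treated with compound plus 1nM final 17-beta-estradiol for 16 hr at 37C. Beta-lactamase reporter read by FRET substrate fluorescence after 2 hours at room temperature.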

Assay [3] is described as follows: qHTS assay to identify small molecule agonists of the androgen receptor (AR) signaling pathway in the presence of an antagonist - cell viability counter screen (AID 1259379).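 Also: MDA-kb2 human breast cancer cells carrying an MMTV luciferase reporter; nearly all actives have a fitted effect of over 25% in size.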 To be noted: MDA-kb2 viability, CellTiter-Fluor, 16 h; series mostly up to 92.4 µM. The gist of the method:
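In MDA-kb2 cells (human breast carcinoma, MMTV-luciferase), compounds at 15 concentrations plus 3.0uM nilutamide; 16 hr, 37C, 0% CO2; CellTiter-Fluor fluorescence read for viability.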

A short description of assay [4]: qHTS assay to identify small molecule agonists of the estrogen receptor beta (ER-beta) signaling pathway - cell viability counter screen (AID 1259380). Also: nearly all actives have a fitted effect of over 30% in size. Also: potency is read from the fitted curve at half-maximal effect. To be noted: ER-beta-bla HEK293T viability, CellTiter-Glo luminescence, 16 h; series mostly up to 92.4 µM. The gist of the method: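 Viability of ER-beta-UAS-bla HEK293T cells was determined by CellTiter-Glo luminescence following 16 hr treatment with test compounds at 37C.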

Assay [5] in a line: qHTS assay to identify small molecule antagonists of the estrogen receptor beta (ER-beta) signaling pathway - cell viability counter screen (AID 1259382). Also: nearly all actives have a fitted effect of over 55% in size. Also: potency is read from the fitted curve at half-maximal effect. To be noted: ER-beta-UAS-bla HEK293T viability, CellTiter-Glo luminescence, 16 h; series mostly up to 92.4 µM. The gist of the method: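 Tox21 10K library tested in qHTS format on ER-beta-bla HEK293T cells stimulated with 1nM E2; 16 hr treatment at 37C. Same-well CellTiter-Glo luminescence served as the cell viability measure.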

For assay [6], the target named is Estrogen receptor (Homo sapiens) (UniProt P03372). As to the kind of experiment: qHTS assay to identify small molecule agonists of the estrogen receptor alpha (ER-alpha) signaling pathway in the presence of an antagonist (AID 1259383; calls by dose curve; also: top concentration of the series differs between compounds; nearly all actives have a fitted effect of over 15% in size). To be noted: VM7Luc4E2 cells, ERE-luciferase, +ICI-182,780, 22 h; series mostly up to 92.4 µM. The gist of the method: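 In VM7Luc4E2 cells, 4,000 per well, compounds at 15 concentrations were co-incubated 22hr at 37C with 10.0nM final ICI-182,780. Luminescence from the stably transfected 4×ERE-luciferase reporter was recorded 30min after ONE-Glo addition.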

The target in assay [7] is Thyrotropin receptor (Homo sapiens) (UniProt P16473). As to the kind of experiment: qHTS assay to identify small molecule antagonists of the thyroid stimulating hormone receptor (TSHR) signaling pathway (AID 1259385; calls by dose curve; also: nearly all actives have a fitted effect of over 20% in size). To be noted: TSHR-HEK293 cAMP HTRF, TSH-stimulated antagonist mode; series mostly up to 92.4 µM. A digest of the protocol:
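TSHR-HEK293 cells (800/well) plated 18 h, then compounds with Ro20-1724 and TSH at 1.5 ng/mL final, 30 min at room temperature. cAMP quantified by HTRF (cAMP-d2/anti-cAMP-cryptate, 1 h); 15 concentrations in triplicate.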

A short description of assay [8]: qHTS assay to identify small molecule agonists of the estrogen receptor alpha (ER-alpha) signaling pathway in the presence of an antagonist - cell viability counter screen (AID 1259386).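 Also: cells exposed to compounds for 22 h at 37 °C before the viability read; nearly all actives have a fitted effect of over 30% in size.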 To be noted: VM7Luc4E2 viability, CellTiter-Fluor fluorescence, 22 h; series mostly up to 92.4 µM. The gist of the method: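 Fluorescent CellTiter-Fluor viability signal from VM7Luc4E2 cells, with the reagent added during the final hour of a 22hr compound exposure at 37C in the presence of 10.0nM ICI-182,780.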

For assay [9], the target named is Progesterone receptor (Homo sapiens) (UniProt P06401). As to the kind of experiment: qHTS assay to identify small molecule agonists of the progesterone receptor (PR) signaling pathway (AID 1346784; calls by dose curve; also: nearly all actives have a fitted effect of over 30% in size). To be noted: PR-UAS-bla HEK293T, beta-lactamase FRET ratio, 16 h; series mostly up to 92.4 µM. A digest of the protocol:
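Agonist qHTS: compounds pinned onto 3,000 PR-UAS-bla HEK 293T cells per well in charcoal-stripped serum medium, 16hr at 37C, then beta-lactamase activity measured by LiveBLAzer FRET fluorescence after 2 hours at room temperature.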

Assay [10] shares this target. As to the kind of experiment: qHTS assay to identify small molecule antagonists of the progesterone receptor (PR) signaling pathway (AID 1346795; active = well fitted inhibition curve with a large enough effect in the signal ratio in the repeat runs, not every such curve was filed as active; the % refers to the signal ratio). To be noted: PR-UAS-bla HEK293T, beta-lactamase FRET ratio, 16 h; series mostly up to 92.4 µM. The gist of the method: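 Antagonist mode with agonist R5020 at 1 nM final and 16 hr incubation at 37C. Reporter was beta-lactamase driven by UAS in HEK293T (PR-UAS-bla), 2% charcoal-stripped serum; signal from LiveBLAzer FRET substrate, 2 hr at room temperature.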

Assay [11] can be described thus: qHTS assay to identify small molecule antagonists of the progesterone receptor (PR) signaling pathway - cell viability counter screen (AID 1346798). Also: nearly all actives have a fitted effect of over 50% in size. Also: potency is read from the fitted curve at half-maximal effect. To be noted: PR-UAS-bla HEK293T viability, CellTiter-Glo luminescence, 16 h; series mostly up to 92.4 µM. A digest of the protocol: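 Cytotoxicity read as CellTiter-Glo luminescence (30 min, room temperature) in the same wells as the beta-lactamase readout. HEK293T PR-UAS-bla cells in charcoal-stripped 2% FBS received compound and R5020, then 16 h at 37C, 5% CO2.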

Assay [12] in a line: qHTS assay to identify small molecule agonists of the progesterone receptor (PR) signaling pathway - cell viability counter screen (AID 1346799; calls by dose curve; also: nearly all actives have a fitted effect of over 45% in size; also: potency is read from the fitted curve at half-maximal effect). To be noted: PR-UAS-bla HEK293T viability, CellTiter-Glo luminescence, 16 h; series mostly up to 92.4 µM. A digest of the protocol:
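Cytotoxicity measured by CellTiter-Glo luminescence (30 min, RT) in the same wells as the PR beta-lactamase agonist read. Those HEK293T cells had 16 h compound treatment at 37 C in 2% charcoal-stripped FBS medium.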

The nature of assay [13]: qHTS assay to identify small molecule antagonists of the TGF-beta/Smad signaling pathway - cell viability counter screen (AID 1346824). Also: nearly all actives have a fitted effect of over 50% in size. To be noted: SBE-bla HEK293T viability, CellTiter-Glo luminescence; series mostly up to 76.8 µM. A digest of the protocol: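 SBE-bla HEK 293T cells, incubated overnight, then compound plus 0.25 ng/mL TGF-beta1 (stock added) for 5 hr at 37 C. Viability was read in the same wells by CellTiter-Glo luminescence after 30 min at room temperature.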

Assay [14] is described as follows: qHTS assay to identify small molecule agonists of the TGF-beta/Smad signaling pathway - cell viability counter screen (AID 1346829). Also: top concentration of the series differs between compounds; nearly all actives have a fitted effect of over 45% in size. To be noted: SBE-bla HEK293T viability, CellTiter-Glo luminescence, 5 h; series mostly up to 76.8 µM. A digest of the protocol:
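HEK 293T SBE-bla line, 5 hr compound exposure at 37 C, multiplexed CellTiter-Glo viability read by luminescence.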

A short description of assay [15]: qHTS assay to identify small molecule agonists of the TGF-beta/Smad signaling pathway (AID 1346859; active = well fitted activation curve with a large enough effect in the signal ratio in the repeat runs, not every such curve was filed as active; the % refers to the signal ratio). To be noted: SBE-bla HEK293T, TGF-beta/Smad beta-lactamase reporter, 5 h; series mostly up to 76.8 µM. The gist of the method: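 Fluorescence (ex 405 nm; em 460 and 530 nm) was read 2 h after LiveBLAzer FRET substrate at RT. The preceding compound treatment of overnight-plated SBE-bla HEK293T cells lasted 5 h at 37 C.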

The target of assay [16] is Thyrotropin-releasing hormone receptor (Homo sapiens) (UniProt P34981). As to the kind of experiment: qHTS assay to identify small molecule antagonists of the thyrotropin-releasing hormone receptor (TRHR) signaling pathway (AID 1346877; active = well fitted inhibition curve with a large enough effect in the repeat runs, not every such curve was filed as active). To be noted: TRHR-HEK293, TRH-induced calcium fluorescence, antagonist mode; series mostly up to 51.3 µM. The gist of the method: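 In this cell-based calcium flux format, HEK293 cells expressing TRHR received test compound for 5 min before the agonist TRH (1 nM final). Dye loading lasted 2 h at 37 °C.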

For assay [17] the target is unchanged. As to the kind of experiment: qHTS assay to identify small molecule agonists of the thyrotropin-releasing hormone receptor (TRHR) signaling pathway (AID 1346891; calls by dose curve). To be noted: TRHR-HEK293 calcium fluorescence, agonist mode; series mostly up to 57.6 µM. A digest of the protocol: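 Agonist-mode intracellular calcium readout: kinetic fluorescence over 3 min at 1 s intervals after compound addition to TRHR-HEK293 cells (18 h seeded, 2 h dye-loaded at 37 C). Fifteen concentrations, triplicates.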

Assay [18] in a line: qHTS assay to identify small molecule agonists or antagonists of the thyroid stimulating hormone receptor (TSHR) signaling pathway - wild type cell line counter screen (AID 1259384; calls by dose curve). To be noted: HEK293 wild type, cAMP HTRF counter-screen, active compounds read high; series mostly up to 92.4 µM. The gist of the method:
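Wild-type Hek293 cells, 800/well, 18 h at 37C, then compound with Ro20-1724 for 30 min RT. cAMP by HTRF (cAMP-d2/anti-cAMP cryptate), 1 h RT, fluorescence read. 15 concentrations, triplicates.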

Assay [19] addresses Androgen receptor (Homo sapiens) (UniProt P10275). As to the kind of experiment: qHTS assay to identify small molecule agonists of the androgen receptor (AR) signaling pathway in the presence of an antagonist (AID 1259381; calls by dose curve; also: nearly all actives have a fitted effect of over 15% in size). To be noted: MDA-kb2 MMTV-luciferase, AR agonist + nilutamide, 16 h; series mostly up to 42.5 µM. The gist of the method:
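Here, 15-concentration compound series were pin-transferred onto MDA-kb2 MMTV-luciferase cells already dosed with nilutamide (3.0uM final). After 16hr at 37C, ONE-Glo was added and luminescence read 30min later at room temperature.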

Inconclusive results are not listed. Activity calls are given as the source filed them. Unless noted, calls follow the shape of the dose curve; as a rule, active = well fitted curve in the direction sought with a large enough effect in the repeat runs; inconclusive = weak or mixed curves; inactive = no such curve, though single readings can be large; an effect the other way counts as inactive or inconclusive.

Sequence of Estrogen receptor beta (Homo sapiens) (Q92731 whole entry, looked up): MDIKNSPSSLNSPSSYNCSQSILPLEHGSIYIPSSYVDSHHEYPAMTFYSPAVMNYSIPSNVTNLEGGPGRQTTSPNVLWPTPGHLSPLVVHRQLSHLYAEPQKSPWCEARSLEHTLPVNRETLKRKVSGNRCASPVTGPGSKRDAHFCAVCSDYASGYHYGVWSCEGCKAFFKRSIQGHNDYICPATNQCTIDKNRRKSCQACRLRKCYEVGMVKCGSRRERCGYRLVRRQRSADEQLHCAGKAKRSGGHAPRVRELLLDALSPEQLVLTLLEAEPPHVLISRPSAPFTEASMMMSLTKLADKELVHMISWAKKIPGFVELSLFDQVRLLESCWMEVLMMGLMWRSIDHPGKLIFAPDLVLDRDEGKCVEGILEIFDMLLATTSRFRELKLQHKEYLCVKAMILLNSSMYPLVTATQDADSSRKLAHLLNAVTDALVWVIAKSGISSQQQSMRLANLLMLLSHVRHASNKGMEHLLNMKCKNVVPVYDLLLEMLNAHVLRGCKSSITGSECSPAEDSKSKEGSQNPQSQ
Sequence of Thyrotropin-releasing hormone receptor (Homo sapiens) (P34981 whole entry, looked up): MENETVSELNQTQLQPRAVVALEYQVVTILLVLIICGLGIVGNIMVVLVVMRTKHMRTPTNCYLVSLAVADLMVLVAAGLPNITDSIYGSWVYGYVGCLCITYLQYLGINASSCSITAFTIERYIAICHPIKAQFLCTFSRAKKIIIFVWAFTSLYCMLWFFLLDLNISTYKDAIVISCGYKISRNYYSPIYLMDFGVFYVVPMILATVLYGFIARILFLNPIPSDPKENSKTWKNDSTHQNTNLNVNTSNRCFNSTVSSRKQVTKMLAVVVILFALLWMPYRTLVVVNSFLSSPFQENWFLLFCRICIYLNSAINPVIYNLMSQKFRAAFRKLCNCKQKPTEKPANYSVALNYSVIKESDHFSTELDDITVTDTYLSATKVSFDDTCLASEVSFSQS
Sequence of Progesterone receptor (Homo sapiens) (P06401 whole entry, looked up): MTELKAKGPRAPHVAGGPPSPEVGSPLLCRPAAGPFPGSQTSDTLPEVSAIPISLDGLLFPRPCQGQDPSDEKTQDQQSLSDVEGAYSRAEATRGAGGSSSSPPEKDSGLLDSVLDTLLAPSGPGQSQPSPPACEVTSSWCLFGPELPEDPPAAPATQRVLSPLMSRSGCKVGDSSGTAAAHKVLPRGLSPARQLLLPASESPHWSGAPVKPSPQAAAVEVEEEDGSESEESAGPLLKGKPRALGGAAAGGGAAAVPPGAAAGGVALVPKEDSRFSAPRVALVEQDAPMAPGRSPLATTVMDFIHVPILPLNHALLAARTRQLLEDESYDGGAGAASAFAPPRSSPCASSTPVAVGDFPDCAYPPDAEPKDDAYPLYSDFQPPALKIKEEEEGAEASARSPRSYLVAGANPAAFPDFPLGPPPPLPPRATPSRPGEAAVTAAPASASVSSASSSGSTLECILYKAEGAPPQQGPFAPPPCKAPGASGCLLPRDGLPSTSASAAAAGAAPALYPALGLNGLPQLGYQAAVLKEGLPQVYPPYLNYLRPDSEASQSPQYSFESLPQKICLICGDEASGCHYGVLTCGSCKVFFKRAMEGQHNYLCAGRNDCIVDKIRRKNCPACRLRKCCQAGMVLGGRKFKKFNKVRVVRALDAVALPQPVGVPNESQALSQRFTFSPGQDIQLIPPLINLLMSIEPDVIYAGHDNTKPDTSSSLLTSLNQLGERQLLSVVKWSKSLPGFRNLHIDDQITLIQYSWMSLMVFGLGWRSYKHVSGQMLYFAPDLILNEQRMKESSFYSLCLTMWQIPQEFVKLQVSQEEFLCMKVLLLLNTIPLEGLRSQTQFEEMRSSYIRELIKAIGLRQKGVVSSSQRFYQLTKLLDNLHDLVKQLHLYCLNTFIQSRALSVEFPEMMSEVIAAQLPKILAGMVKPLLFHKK
Sequence of Thyrotropin receptor (Homo sapiens) (P16473 whole entry, looked up): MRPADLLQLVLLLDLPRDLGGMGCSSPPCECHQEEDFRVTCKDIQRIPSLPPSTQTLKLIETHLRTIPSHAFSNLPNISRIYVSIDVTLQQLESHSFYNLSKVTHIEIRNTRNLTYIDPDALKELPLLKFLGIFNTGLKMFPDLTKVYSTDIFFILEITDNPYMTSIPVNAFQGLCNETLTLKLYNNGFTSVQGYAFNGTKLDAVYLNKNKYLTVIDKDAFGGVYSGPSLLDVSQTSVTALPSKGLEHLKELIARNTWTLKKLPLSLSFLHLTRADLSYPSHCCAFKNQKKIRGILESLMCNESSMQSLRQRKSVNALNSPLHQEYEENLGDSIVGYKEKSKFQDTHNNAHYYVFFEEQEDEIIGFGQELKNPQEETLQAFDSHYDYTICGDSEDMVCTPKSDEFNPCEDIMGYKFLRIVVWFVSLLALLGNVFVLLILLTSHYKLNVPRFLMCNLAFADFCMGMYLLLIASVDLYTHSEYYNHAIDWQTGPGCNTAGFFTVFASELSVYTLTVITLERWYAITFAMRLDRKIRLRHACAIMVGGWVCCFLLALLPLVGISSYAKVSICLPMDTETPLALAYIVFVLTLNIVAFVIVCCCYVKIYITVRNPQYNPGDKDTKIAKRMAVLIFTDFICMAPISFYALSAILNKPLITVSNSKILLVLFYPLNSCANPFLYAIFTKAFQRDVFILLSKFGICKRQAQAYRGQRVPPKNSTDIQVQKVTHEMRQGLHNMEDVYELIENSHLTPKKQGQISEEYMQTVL
Sequence of Estrogen receptor (Homo sapiens) (P03372 whole entry, looked up): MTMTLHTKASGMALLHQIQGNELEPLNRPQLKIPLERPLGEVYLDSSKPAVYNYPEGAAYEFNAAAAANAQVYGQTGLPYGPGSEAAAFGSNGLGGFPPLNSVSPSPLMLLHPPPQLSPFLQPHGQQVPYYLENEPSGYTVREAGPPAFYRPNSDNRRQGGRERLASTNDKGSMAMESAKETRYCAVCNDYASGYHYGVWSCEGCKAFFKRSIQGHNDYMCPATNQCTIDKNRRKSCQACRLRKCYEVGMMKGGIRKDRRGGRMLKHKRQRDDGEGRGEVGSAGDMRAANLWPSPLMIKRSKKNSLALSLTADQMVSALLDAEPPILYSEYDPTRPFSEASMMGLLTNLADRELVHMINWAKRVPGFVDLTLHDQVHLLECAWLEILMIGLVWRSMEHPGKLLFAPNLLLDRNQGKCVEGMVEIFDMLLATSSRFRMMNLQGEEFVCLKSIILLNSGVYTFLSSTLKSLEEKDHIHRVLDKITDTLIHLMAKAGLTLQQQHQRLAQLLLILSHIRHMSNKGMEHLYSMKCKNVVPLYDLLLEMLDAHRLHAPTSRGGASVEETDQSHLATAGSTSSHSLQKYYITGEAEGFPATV
Sequence of Androgen receptor (Homo sapiens) (P10275 whole entry, looked up): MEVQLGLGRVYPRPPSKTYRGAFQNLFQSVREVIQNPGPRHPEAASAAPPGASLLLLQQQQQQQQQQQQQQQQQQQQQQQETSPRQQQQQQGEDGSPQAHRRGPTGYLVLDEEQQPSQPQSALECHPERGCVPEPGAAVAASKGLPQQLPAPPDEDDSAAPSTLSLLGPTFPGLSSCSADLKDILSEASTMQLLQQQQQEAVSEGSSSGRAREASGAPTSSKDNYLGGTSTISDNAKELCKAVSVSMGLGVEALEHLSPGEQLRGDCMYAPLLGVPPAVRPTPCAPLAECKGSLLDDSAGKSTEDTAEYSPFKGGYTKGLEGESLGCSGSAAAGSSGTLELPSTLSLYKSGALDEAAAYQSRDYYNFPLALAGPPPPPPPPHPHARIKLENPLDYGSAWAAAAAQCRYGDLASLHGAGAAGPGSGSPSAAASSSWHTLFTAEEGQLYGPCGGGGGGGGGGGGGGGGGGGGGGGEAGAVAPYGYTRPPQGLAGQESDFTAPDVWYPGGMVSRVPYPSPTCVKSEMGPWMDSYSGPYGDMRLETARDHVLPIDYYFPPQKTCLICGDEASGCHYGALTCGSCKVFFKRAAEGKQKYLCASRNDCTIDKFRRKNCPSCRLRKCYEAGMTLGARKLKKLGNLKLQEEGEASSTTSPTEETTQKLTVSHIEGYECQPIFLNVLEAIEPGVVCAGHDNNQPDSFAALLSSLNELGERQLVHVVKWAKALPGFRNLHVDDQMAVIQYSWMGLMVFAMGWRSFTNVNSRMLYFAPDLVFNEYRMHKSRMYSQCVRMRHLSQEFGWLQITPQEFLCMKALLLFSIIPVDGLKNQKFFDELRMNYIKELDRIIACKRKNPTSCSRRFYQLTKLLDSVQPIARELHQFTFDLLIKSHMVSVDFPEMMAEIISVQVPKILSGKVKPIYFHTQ

As for `C1COCO1`, the Potency result in assay [1], in assay [2], in assay [3], in assay [4], in assay [5] and in assay [6] was “inactive” in each case. Besides, the Potency entry in assay [7], in [8], in [9], in assay [10], in assay [11] and in [12] was “inactive” each time. Moreover, the Potency entry in [17] was “inactive”. Also, the call in assay [13], in assay [14], in assay [15] and in [16] was inactive.
Regarding `CCCCCCCC/C=C\CCCCCCCC(=O)OC`, the Potency result in [1], in assay [2], in assay [3], in assay [4], in [5] and in assay [8] was “inactive” each time. Further, the Potency result in assay [9], in assay [10] and in assay [12] was “inactive” each time. For the same compound, the compound was classed as inactive in assay [18], in [13], in [14] and in assay [15].
With `CCOC(=O)c1ccccc1OC`, the Potency result in assay [1], in assay [2], in assay [3], in assay [4], in assay [5] and in assay [8] was “inactive” throughout. The Potency result in assay [9], in assay [10], in [11] and in [12] was “inactive” in each case. Moreover, the compound was called inactive in assay [18], in assay [13], in assay [14], in [15] and in assay [16].
With `CNCCCC1c2ccccc2C=Cc2ccccc21`, the Potency in assay [1] was 9.44 µM (active); in assay [2] it was 11.9 µM (active); in assay [4] it was 23.7 µM (active); in assay [5], 18.8 µM (active); in [11], 21.1 µM (active); in assay [12] it was 10.6 µM (active). Besides, the Potency entry in [6], in assay [8], in assay [9] and in [17] was “inactive” in each case. In addition, the outcome in assay [18], in assay [13], in assay [14], in assay [15] and in assay [16] was inactive.
For the compound `CC(C)CCCCCOC(=O)CCCCC(=O)OCCCCCC(C)C`, the Potency entry in [1], in assay [2], in [3], in assay [4], in assay [5] and in assay [8] was “inactive” in each case. The Potency entry in assay [9], in [10], in assay [11] and in [12] was “inactive” throughout. Moreover, the compound was called inactive in [18], in assay [13], in assay [14], in assay [15] and in assay [16].
As to `C=C(C)C(=O)OCCOC(=O)CC(C)=O`, the Potency entry in assay [1], in assay [2], in [3], in assay [4], in assay [5] and in assay [7] was “inactive” each time. For the same compound, the Potency entry in assay [9], in assay [11] and in assay [12] was “inactive” each time. The outcome in assay [13], in assay [14] and in assay [15] was inactive.
For the compound `C/C=C(\C)C(=O)OCCC(C)CCC=C(C)C` (centres undefined), the Potency entry in assay [1], in assay [2], in assay [3], in [4], in assay [5] and in assay [9] was “inactive” in each case. In addition, the Potency entry in [10], in assay [11] and in [12] was “inactive” in each case. Further, the outcome in assay [13], in assay [14] and in assay [15] was inactive.
Turning to `C=CC(=C)CCCC(C)(C)OC(C)=O`, the Potency result in assay [1], in [2], in assay [3], in assay [4], in assay [19] and in assay [5] was “inactive” each time. The Potency entry in assay [7], in [9], in assay [10], in assay [11] and in [12] was “inactive” each time. Also, the result in assay [13], in [14], in assay [15] and in [16] was inactive.

The values are drawn from PubChem BioAssay (Tox21).
